Measurements: PubChem BioAssay (NCI)
The panel holds about 79,000 compounds, 15% with a hit somewhere; the sample as a whole holds those more often. Unmarked numbers belong to inactive results. Active and inactive are the calls of the source. No stated cut-off is given here; in the data, active means growth inhibition above about 70%; inactive means the rest.

Assays:
[1] = NCI Yeast Anticancer Drug Screen. Data for the rad50 strain (AID 155);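 further: 0% = growth of vehicle-only cultures of the same strain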; conditions: S. cerevisiae rad50 strain growth inhibition; at 50.0 µM; stronger effect = higher value
How it was run: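 DNA repair mutant yeast, compound exposure, growth read-out; inhibition is taken relative to vehicle.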

[2] = NCI Yeast Anticancer Drug Screen. Data for the mec2-1 strain (AID 157); conditions: S. cerevisiae mec2-1 strain, at 50.0 µM, stronger effect = higher value
How it was run: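 Each compound was tested on mec2-1 yeast, a strain altered in DNA damage repair or cell cycle control. Growth inhibition is reported relative to vehicle.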

[3] = NCI Yeast Anticancer Drug Screen. Data for the sgs1 mgt1 strain (AID 161);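 further: 0% = growth of cultures given vehicle only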; conditions: S. cerevisiae sgs1 mgt1 strain, at 50.0 µM, stronger effect = higher value
How it was run: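 Inhibition of yeast growth, normalised to vehicle-treated controls, is reported for a strain bearing genetic alterations in DNA damage repair.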

[4] = NCI Yeast Anticancer Drug Screen. Data for the cln2 rad14 strain (AID 165);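 further: 0% = growth equal to vehicle treated cultures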; conditions: S. cerevisiae cln2 rad14 strain, at 50.0 µM, stronger effect = higher value
How it was run: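 Test compounds were added to cln2 rad14 yeast cultures; inhibition of growth was then determined by comparison with vehicle treatment.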

[5] = NCI Yeast Anticancer Drug Screen. Data for the bub3 strain (AID 167); conditions: S. cerevisiae bub3 mutant strain, at 50.0 µM, stronger effect = higher value
How it was run: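 In this screen, a yeast mutant lacking normal mitotic checkpoint function is challenged with compound. Relative growth versus vehicle gives the inhibition value.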

[6] = NCI Yeast Anticancer Drug Screen. Data for the mlh1 rad18 strain (AID 175); conditions: S. cerevisiae mlh1 rad18 strain growth inhibition; at 50.0 µM; stronger effect = higher value
How it was run: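 Inhibition values reflect reduced growth of mutant yeast versus vehicle-treated controls following compound exposure; the mutations affect DNA damage repair.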

Structure (SMILES) | growth inhibition [1] | growth inhibition [2] | growth inhibition [3] | growth inhibition [4] | growth inhibition [5] | growth inhibition [6]
CC(C)CCCC(C)C1CCC2C3CC=C4CC(OC(=O)Nc5ccc(S(=O)(=O)N6CCCCC6)cc5)CCC4(C)C3CCC12C (stereo unspecified) | 2.3% | 2.45% | 1.65% | -5.8% | -3.75% | 6.45%
O=C(Nc1ccc(C(=O)CCl)cc1)Nc1ccc(C(=O)CCl)cc1 | 8.65% | 14.1% | 20.2% | 0.35% | 12.9% | 14.6%
CCOC(=O)c1nc2ccccc2nc1NCc1ccc(OC)cc1 | -6.5% | -6.45% | -30.4% | 6.55% | -22.4% | 3.4%
COc1ccc(OC2OC(CO)C(OCc3ccccc3)C(OCc3ccccc3)C2OCc2ccccc2)cc1 (stereo unspecified) | 5.6% | -11.7% | -11.7% | 2.4% | -33.6% | -42.8%
Nc1ncncc1Oc1ccccc1 | 8.25% | -5.35% | -0.2% | -33.6% | 4.05% | -14.4%
Cc1ccc(S(=O)(=O)NN=C2CC3C4CCC5C4CC3C25)cc1 (stereo unspecified) | 21.9% | -4.5% | 15.9% | 12% | -13.5% | 7.1%
O=c1[nH]nc(Cc2ccc(Cl)cc2)n1O | 3.3% | 5.3% | 0.1% | -26.6% | -13.5% | 1.65%
C#CCOc1ccc(C(F)(F)F)cc1 | -8.1% | -15.4% | -1.6% | -17.4% | 15.4% | -2.05%
Clc1cnnc2nc[nH]c12 | -10.8% | -7.4% | -24.2% | -28.1% | -15.8% | -23.2%
CNC(=O)CN(CC(=O)NC)C(=O)NC | 9.95% | 7.3% | -18% | -3.65% | -2.35% | 1.55%
COc1cc(CCCCC(=O)O)ccc1OC(=O)c1ccccc1 | -15.6% | -4.85% | 1.85% | 2.05% | -6.3% | -5.1%
CNC(=O)c1ccccc1Cl | -0.55% | 6.9% | 10.8% | 4.65% | 3.9% | 19.2%
CCOC(=O)COc1cc2c(cc1C(C)c1ccc(OCc3ccccc3)c(OC)c1)OCO2 (stereo unspecified) | -0.95% | -7.55% | -9.7% | 10.6% | -7.4% | -6.3%
OCCNNCCO | 13.3% | 1.05% | -14.7% | -8.85% | 15.1% | 1.9%
C1CCSCCCCCSCCCCCSCCCCCSCC1 | 25.2% | -7.55% | -4.2% | -3.15% | 4.35% | -8.7%
CCC1(c2ccccc2)SC(N)=NC1=O (stereo unspecified) | 2.15% | 2.75% | -12.8% | -8.45% | 1.05% | -0.6%
CC(=O)OC1OC(C)C(OC(=O)c2ccccc2)C1OC(C)=O (stereo unspecified) | 21.1% | -3.15% | 2.3% | -1.25% | 6.25% | 33.6%
O=C(O)c1cccc2c1C1CCC2c2cccc(C(=O)O)c21 | -29.2% | 0.95% | 15.6% | 3.05% | -2.6% | 9.7%
COc1cc2c3c(c1OC)C1(C=CC(=O)C=C1)CC3NCC2 (stereo unspecified) | -45.9% | -4.8% | -8.5% | -10.1% | -18.9% | -45.6%
N=c1c(C(=O)O)cccn1O | 8.1% | -5.1% | 9.1% | -50.9% | -6.55% | 4.9%
COc1cccc(CCNC(=O)Cc2ccccc2CCO)c1 | -5.8% | -7.8% | -46.8% | 9.35% | -37.9% | -53.8%

Structure (SMILES) | growth inhibition [1] | growth inhibition [2] | growth inhibition [3] | growth inhibition [4] | growth inhibition [5] | growth inhibition [6]
Cc1cccc2c1sc1c(C)cc(C(=O)CCC(=O)O)cc12 | 9% | 11.2% | 5.3% | 3.4% | 20.4% | 25.4%
CSc1cc(Br)ccc1-n1c(C(=O)c2ccccc2)c(SC)n(-c2ccccc2)c1=O | -0.05% | 21.3% | 20.6% | 7.65% | 15.7% | 5.05%
CO[C@@H]1C2C3c4ccccc4C(c4ccccc43)C2[C@H](OC)[C@H]2OC(c3ccccc3)O[C@H]21 (stereo partly specified) | -13.4% | -14.9% | 7.15% | 10% | 2.15% | -2.65%
CC1=NC2c3c(-c4ccc(Cl)cc4)cn(-c4ccc(C)cc4)c3N=CN2N1 (stereo unspecified) | 7.75% | -5.9% | -16.6% | 15.8% | 0.5% | -1.6%
CN1c2ccccc2N(C(=O)c2ccccc2)C(CC(=O)O)c2cccn21 (stereo unspecified) | -22.4% | -40.5% | -33.1% | 23.8% | -45% | -16.3%
Nc1nc(/C=C(/O)c2ccccc2)c2ncn(C3OC(CO)C(O)C3O)c2n1 (stereo unspecified) | 25.3% | -6.25% | 13.4% | -4.7% | 11.2% | -17.8%
C[N+](C)(C)C(Cc1ccccc1)Cc1ccccc1 | -27% | 9.95% | -29.9% | -47.1% | -0.7% | 5.65%
O=C(Nc1cccc(C(F)(F)F)c1)OCCOc1ccc(Cl)cc1 | 99.2% (active) | 99.3% (active) | 99.2% (active) | 98% (active) | 99% (active) | 98% (active)
O=C1C2C3C=CC(O3)C2C(=O)N1N=C1CCCCC1 (stereo unspecified) | 10.4% | 13.2% | 14.2% | 8.65% | 12.6% | 19.4%
CN(Nc1c([N+](=O)[O-])cc([N+](=O)[O-])cc1[N+](=O)[O-])c1ccc2ccccc2c1 | 14.2% | 7.3% | 21.4% | 24.2% | 7.2% | 8.35%
COc1cc(/C=C/C(=N\NC(=S)NN)c2sc(NNC(C)=O)nc2C)ccc1O | 22.5% | -4.5% | 21.7% | 9.1% | 15.5% | 19.2%
COC(=O)NC1=Nc2ccccc2N(C(=O)Oc2ccccc2)S1 | 7.8% | 0.6% | 26.4% | 23.6% | 83.2% (active) | 33.9%
O=C(CCCn1ccnc1[N+](=O)[O-])NCCn1cncc1[N+](=O)[O-] | 0.65% | -8.2% | 5.9% | 7.6% | 0.25% | -9.9%
COC(=O)C(C)S(=O)(=O)O (stereo unspecified) | -12.2% | -2.5% | 9.35% | -80.5% | 2.9% | 0.3%
CC(SC(=S)Nc1ccc(Cl)cc1)C(=O)O (stereo unspecified) | 39.5% | 1.15% | 24.8% | -42% | 4.8% | 12.3%
CN1C(=O)C2CC(=O)N(Cc3ccccc3)C(=O)C2C1=O (stereo unspecified) | 0.5% | -16.1% | -1.05% | 9.3% | -5.4% | -1.35%
c1c2c(cc3c1OCN(C1CC1)C3)OCN(C1CC1)C2 | 0.7% | 5.6% | 10% | -19.2% | -13.8% | -3.35%
Cc1ccc([N+](=O)[O-])cc1NC(=O)Cc1ccccc1 | 4.05% | 29.8% | 1.45% | -8% | 18.3% | 17.6%
O=C(NCCCl)Nc1cccc2c1CCC2 | -11.1% | -0.7% | -9.5% | -47.3% | -23.1% | -4.8%
CNCCS(=O)(=O)O | 13.9% | -3.05% | 1.7% | -6.3% | 13.6% | 9.25%
